The results in this text go back to PubChem BioAssay (NCATS).

Assay [1] can be described thus: qHTS for Inhibitors of the Functional Ribonucleoprotein Complex (vRNP) of Lassa (LASV) Arenavirus: LASV Primary Screen - GLuc reporter signal (AID 1347082; calls by dose curve; tested in HEK293 reporter line; also: series mostly up to about 57 µM; nearly all actives have a fitted effect of over 60% in size). A general note: qHTS replaces the single test concentration by a dilution series.
Assay [2] can be described thus: qHTS for Inhibitors of the Functional Ribonucleoprotein Complex (vRNP) of Lassa (LASV) Arenavirus: Viability assay - alamar blue signal for LASV Primary Screen (AID 1347083; calls by dose curve; tested in HEK293 reporter line; also: series mostly up to about 57 µM; nearly all actives have a fitted effect of over 80% in size).
Assay [3] is described as follows: qHTS for Inhibitors of the Functional Ribonucleoprotein Complex (vRNP) of Lymphocytic Choriomeningitis Arenaviruses (LCMV): Viability assay - alamar blue signal for LCMV Primary Screen (AID 1347085; calls by dose curve; tested in HEK293 reporter line; also: series mostly up to about 57 µM; nearly all actives have a fitted effect of over 80% in size).
The target in assay [4] is Nucleoprotein (Lymphocytic choriomeningitis virus (strain Armstrong)) (UniProt P09992). In words: qHTS for Inhibitors of the Functional Ribonucleoprotein Complex (vRNP) of Lymphocytic Choriomeningitis Arenaviruses (LCMV): LCMV Primary Screen - GLuc reporter signal (AID 1347086; calls by dose curve; also: series mostly up to about 57 µM; nearly all actives have a fitted effect of over 70% in size).
Sequence of Nucleoprotein (Lymphocytic choriomeningitis virus (strain Armstrong)) (P09992 whole entry, looked up): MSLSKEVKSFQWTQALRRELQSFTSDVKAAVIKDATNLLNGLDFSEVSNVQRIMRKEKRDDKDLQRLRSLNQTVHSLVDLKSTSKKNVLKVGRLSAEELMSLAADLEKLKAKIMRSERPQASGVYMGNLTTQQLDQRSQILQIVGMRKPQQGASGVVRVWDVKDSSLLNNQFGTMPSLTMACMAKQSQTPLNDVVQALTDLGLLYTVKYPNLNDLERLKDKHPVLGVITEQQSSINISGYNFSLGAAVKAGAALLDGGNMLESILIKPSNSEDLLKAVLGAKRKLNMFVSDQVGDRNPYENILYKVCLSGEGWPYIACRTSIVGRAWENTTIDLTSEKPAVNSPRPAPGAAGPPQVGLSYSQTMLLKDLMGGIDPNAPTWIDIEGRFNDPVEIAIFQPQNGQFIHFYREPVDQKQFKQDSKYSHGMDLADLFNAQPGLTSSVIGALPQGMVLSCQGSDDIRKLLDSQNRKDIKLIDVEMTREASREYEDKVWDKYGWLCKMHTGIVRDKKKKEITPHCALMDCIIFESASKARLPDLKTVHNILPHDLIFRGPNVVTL
Assay [5] in a line: qHTS of pediatric cancer cell lines to identify multiple opportunities for drug repurposing: Primary screen for TC32 cells (AID 1347089). Also: nearly all actives have a fitted effect of over 60% in size. Summed up: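 A viability screen of TC32 cells was run over 48 h, with primary MIPE doses spanning 0.78 nM–46 µM and NPC doses 0.59 nM–46 µM. ATP luminescence (CellTiter-Glo) served as the read-out.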
A short description of assay [6]: qHTS of pediatric cancer cell lines to identify multiple opportunities for drug repurposing: Primary screen for DAOY cells (AID 1347090). Also: series mostly up to about 46 µM; nearly all actives have a fitted effect of over 55% in size. Summed up:
(§1)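 Viability measured as metabolically active cells via CellTiter-Glo luminescence following 48 hours of compound exposure, 11-point dilutions in confirmatory testing. 500-1,000 cells/well plated 5 hours before dosing; controls were DMSO and 2.3 µM bortezomib.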

A short description of assay [7]: qHTS of pediatric cancer cell lines to identify multiple opportunities for drug repurposing: Primary screen for SJ-GBM2 cells (AID 1347091). Also: potency is read from the fitted curve at half-maximal effect. Summed up: as §1
Assay [8] is described as follows: qHTS of pediatric cancer cell lines to identify multiple opportunities for drug repurposing: Primary screen for A673 cells (AID 1347092). Also: nearly all actives have a fitted effect of over 45% in size. Summed up:
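Titration-based qHTS on A673 cells: MIPE compounds spanned 11 points (0.78 nM to 46 µM final), NPC compounds 8 points (0.59 nM to 46 µM final). Viability after 48 h was measured by ATP luminescence.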

A short description of assay [9]: qHTS of pediatric cancer cell lines to identify multiple opportunities for drug repurposing: Primary screen for SK-N-MC cells (AID 1347093). Also: series mostly up to about 46 µM. In a few lines:
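Metabolically active cells were quantified by ATP-dependent luminescence (CellTiter-Glo, 15 min at room temperature) following 48 h treatment. Cells had been plated at 500-1,000 per well and settled for 5 h beforehand.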

Structures are written as SMILES. Records with an inconclusive call do not appear. The source made the active and inactive calls. Unless noted, calls follow the shape of the dose curve; as a rule, active = well fitted curve in the direction sought with a large enough effect; inconclusive = small, poorly fitted or top-dose-only effect, or another doubt; inactive = no such curve, though single readings can be large; an effect the other way counts as inactive or inconclusive.

As for `CC(C)(N)Cc1ccccc1Cl`, the Potency entry in assay [1], in [2], in assay [3], in assay [4], in assay [5] and in [6] was “inactive” each time. The Potency entry in [7] and in assay [8] was “inactive” throughout.
In the case of `O=C(OCCN1CCOCC1)c1cccnc1Nc1cccc(C(F)(F)F)c1`, the Potency entry in [1], in [2], in assay [3] and in [4] was “inactive” each time.
Take `Cc1c(Nc2ncccc2C(=O)O)cccc1C(F)(F)F`: the Potency entry in [1], in [2], in [3] and in assay [4] was “inactive” each time.
For the compound `COc1cc(/C=C/C(N)=O)cc(OC)c1OC`, the Potency result in assay [1], in assay [2], in [3] and in assay [4] was “inactive” in each case.
Consider `O=c1c(C2CC(c3ccc(-c4ccc(Br)cc4)cc3)Cc3ccccc32)c(O)sc2ccccc12` (configuration not stated), for which the Potency result in assay [1], in assay [2], in assay [3], in assay [4], in assay [5] and in assay [8] was “inactive” each time. In assay [7], the Potency was 11.9 µM (active).
With `CC(=O)[C@H]1CC[C@H]2[C@@H]3C[C@H](C)C4=CC(=O)CC[C@]4(C)[C@H]3[C@@H](O)C[C@]12C`, the Potency result in assay [1], in [2], in [3] and in assay [4] was “inactive” each time.
In the case of `CC(C(=O)c1ccccc1)N(C)C` (configuration not stated), the Potency result in assay [1], in [2], in assay [3], in assay [4], in assay [5] and in [6] was “inactive” in each case. The Potency result in assay [7], in [8] and in [9] was “inactive” throughout.
Turning to `CCOC(=O)C1=C(C)NC(C)=C(C(=O)OC)C1c1cccc([N+](=O)[O-])c1` (configuration not stated), the Potency entry in assay [1], in assay [2], in [3] and in assay [4] was “inactive” each time.
Regarding `CC[C@H](C)[C@H](N)C(=O)O`, the Potency entry in assay [1], in assay [2], in assay [3] and in [4] was “inactive” each time.
With `CCCN(CCC)C(=O)Cc1c(-c2ccc(Cl)cc2)nc2ccc(Cl)cn12`, the Potency result in assay [1], in assay [2], in assay [3], in [4] and in assay [5] was “inactive” throughout.
With `CCCCC(CC)CN1CN(CC(CC)CCCC)CC(C)(N)C1` (configuration not stated), the Potency result in assay [1], in assay [2], in [3] and in assay [4] was “inactive” throughout.
As to `CC(C)(C)NCC(O)COc1cccc2c1C[C@H](O)[C@H](O)C2` (some centres not stated), the Potency result in assay [1], in [2], in assay [3] and in assay [4] was “inactive” in each case.
As to `C[C@]12CCC(=O)C=C1CC[C@@H]1[C@@H]2CC[C@@]2(C)[C@H]1CC[C@]2(C)O`, the Potency result in [1], in [2], in assay [3], in assay [4], in [5] and in assay [6] was “inactive” throughout. Moreover, the Potency result in assay [8] is “inactive”.
With `O=P(O)(O)C(O)(Cn1ccnc1)P(=O)(O)O`, the Potency entry in assay [1], in assay [2], in [3] and in [4] was “inactive” in each case.
`CN=C(NC#N)NCCSCc1csc(N=C(N)N)n1`: the Potency entry in assay [1], in assay [2], in assay [3] and in assay [4] was “inactive” in each case.
For `Cc1cc(-n2nc3ccc(Cl)cc3n2)c(O)c(C(C)(C)C)c1`, the Potency result in assay [1], in assay [2], in [3] and in assay [4] was “inactive” throughout.
In the case of `COc1cccc(OC)c1C(=O)N[C@@H]1C(=O)N2[C@@H]1SC(C)(C)[C@@H]2C(=O)O`, the Potency result in assay [1], in assay [2], in [3] and in assay [4] was “inactive” throughout.
With `CCN(CC)CC(=O)Oc1ccc(NC(C)=O)cc1`, the Potency result in [1], in assay [2], in [3] and in assay [4] was “inactive” each time.
On to `CCC(CC)(CNC(=O)CCCO)c1cccc(OC)c1`, for which the Potency result in [1], in assay [2], in assay [3], in [4], in assay [5] and in [6] was “inactive” in each case. The Potency result in assay [7], in [8] and in assay [9] was “inactive” throughout.
